Results from the supplement of paper PMC6992640.
± gives the standard deviation of the averaged measurements.

Tests used:
Assay in all cases: cell viability (% of vehicle); higher = less cytotoxic
HCI01 [1] = cells of a triple-negative basal-like breast cancer xenograft; settings: 1 µM; 72 h
UCD52 [2] = cells of a triple-negative basal-like breast cancer xenograft; settings: 1 µM; 72 h
WHIM2 [3] = cells of a triple-negative basal-like breast cancer xenograft; settings: 1 µM; 72 h
WHIM30 [4] = cells of a triple-negative basal-like breast cancer xenograft; settings: 1 µM; 72 h
HCI01 [5] = settings: 10 µM; 72 h
HCI03 = cells of an ER-positive luminal breast cancer xenograft; settings: 10 µM; 72 h
HCI09 = cells of a triple-negative luminal androgen receptor type breast cancer xenograft; settings: 10 µM; 72 h
HCI11 = cells of an ER-positive luminal breast cancer xenograft; settings: 10 µM; 72 h
HCI13 = cells of an ER-positive luminal breast cancer xenograft; settings: 10 µM; 72 h
HCI16 = cells of a triple-negative basal-like breast cancer xenograft; settings: 10 µM; 72 h
UCD52 [6] = settings: 10 µM; 72 h
WHIM2 [7] = settings: 10 µM; 72 h
WHIM30 [8] = settings: 10 µM; 72 h

| SMILES | cell viability (HCI01 [1]) | cell viability (UCD52 [2]) | cell viability (WHIM2 [3]) | cell viability (WHIM30 [4]) | cell viability (HCI01 [5]) | cell viability (HCI03) | cell viability (HCI09) | cell viability (HCI11) | cell viability (HCI13) | cell viability (HCI16) | cell viability (UCD52 [6]) | cell viability (WHIM2 [7]) | cell viability (WHIM30 [8]) |
| --- | --- | --- | --- | --- | --- | --- | --- | --- | --- | --- | --- | --- | --- |
| Cc1cc(-n2c(=O)[nH]c(=O)n(C)c2=O)ccc1Oc1ccc(SC(F)(F)F)cc1 [Toltrazuril] | 90.8 | 97.6 | 105 | 90.8 | 75.8 ± 1.2 | 132 | 61.9 ± 18 | 84 | 117 ± 11 | 115 | 79.5 ± 4.9 | 41.3 ± 3.9 | 98.6 ± 14 |
| CN1CCC(COc2cnc(-c3cccc(Cn4nc(-c5cccc(C#N)c5)ccc4=O)c3)nc2)CC1 | 83.2 | 79.2 | 97.8 | 79.6 | 87.4 ± 46 | 45.7 | 15.5 ± 4.2 | 57.6 | 72.4 ± 35 |  | 28 ± 5.6 | 34.3 ± 2.1 | 65.8 ± 4.3 |
| CCCSc1nc(NC2CC2c2ccc(F)c(F)c2)c2nnn(C3CC(OCCO)C(O)C3O)c2n1 (stereo not drawn) [Ticagrelor] | 97.8 | 91 | 89.7 | 75.5 | 41.1 ± 38 | 122 | 47.6 ± 30 | 80.5 | 46.1 ± 3.6 | 80 | 64.95 ± 0.47 | 41.2 ± 12 | 97.7 ± 5.2 |
| Cc1c(C(=O)NN2CCCCC2)nn(-c2ccc(Cl)cc2Cl)c1-c1ccc(Cl)cc1 [Rimonabant] | 87.4 | 91.1 | 100 | 82.6 | 72.2 ± 38 | 114 | 22.2 ± 6.1 | 87.3 | 74.2 ± 19 | 96.7 | 62.3 ± 10 | 35.9 ± 10 | 68.4 ± 15 |
| CN(C)c1ccc(C(=C2C=CC(=[N+](C)C)C=C2)c2ccc(N(C)C)cc2)cc1.[Cl-] [Crystal Violet] | 74.7 | 61.1 | 51.2 | 40.8 | 28.8 ± 4.1 | 48.9 | 26.9 ± 4.8 | 28.1 | 24.73 ± 0.16 | 56.7 | 29.6 ± 3.3 | 46.7 ± 15 | 36.8 ± 2.2 |
| COc1ccc2cc1Oc1ccc(cc1)CC1c3c(cc4c(c3Oc3cc5c(cc3OC)CCN(C)C5C2)OCO4)CCN1C (stereo not drawn) [Cepharanthine] | 86.1 | 52.9 | 80.7 | 60.6 | 57.1 ± 12 | 64.3 | 26.6 ± 5.9 | 73.5 | 159 ± 37 | 170 | 36.2 ± 1.8 | 64.7 ± 8.1 | 94.3 ± 9.8 |
| COC1=C(OC)C(=O)C(CCCCCCCCCCO)=C(C)C1=O [Idebenone] | 91.1 | 90.2 | 107 | 94.5 | 34 ± 2.8 | 107 | 39.1 ± 18 | 87.2 | 92.2 ± 61 | 104 | 78.2 ± 6.6 | 78.4 ± 30 | 51.9 ± 20 |
| Nc1ccc2cc3ccc([NH3+])cc3nc2c1.Nc1ccc2cc3ccc([NH3+])cc3nc2c1.O=S(=O)([O-])[O-] [Proflavine Hemisulfate] | 91.4 | 139 | 51.3 | 58.8 | 82.6 ± 55 | 144 | 23.3 ± 3.6 | 41.6 |  | 165 | 54.6 ± 16 | 50.3 ± 13 | 85.2 ± 2.2 |
| O=C(c1cc(Cc2n[nH]c(=O)c3ccccc23)ccc1F)N1CCN(C(=O)C2CC2)CC1 |  |  |  |  | 166 ± 50 | 112 | 72.2 ± 9.9 | 129 | 103 ± 5.2 | 166 | 117 ± 16 | 105 ± 6.3 |  |
| CCC1OC(=O)CC(O)C(C)C(OC2OC(C)C(OC3CC(C)(O)C(O)C(C)O3)C(N(C)C)C2O)C(CC=O)CC(C)C(=O)C=CC(C)=CC1COC1OC(C)C(O)C(OC)C1OC.O=C(O)C(O)C(O)C(=O)O (stereo not drawn) [Tylosin tartrate] |  |  |  |  | 75.1 ± 40 | 165 | 88.2 ± 5.5 | 82.3 | 97.3 ± 33 | 126 | 85.2 ± 5.8 | 110.8 ± 0.8 |  |
| CC1(COc2ccc3c(c2)ncn3-c2ccc3cccc(N4CCC(N)CC4)c3n2)COC1 | 97.6 | 138 |  | 71.3 | 41.1 ± 22 |  | 12.7 ± 2.4 |  | 26.6 ± 24 |  | 34 ± 9.8 | 35 ± 13 | 60.3 ± 3.4 |
| CCN(CC)CCNC(=O)c1c(C)[nH]c(C=C2C(=O)Nc3ccc(F)cc32)c1C [Sunitinib] | 81.1 | 73 | 66 | 86.7 | 106 ± 39 | 134 | 71.8 ± 35 | 134 |  | 125 | 61.8 ± 3.4 | 104 ± 68 | 37.9 ± 7.1 |
| COc1cc(Cc2cnc(N)nc2N)cc(OC)c1OC [Trimethoprim] |  |  |  |  | 78.3 ± 37 | 144 | 91.1 ± 7.9 | 93 | 117 ± 22 | 120 | 95.4 ± 7.4 | 118 ± 7.3 |  |
| NC(=O)c1ncn(C2OC(CO)C(O)C2O)n1 (stereo not drawn) [Ribavirin] |  |  |  |  | 72.7 ± 49 | 148 | 92.7 ± 2.2 | 93.7 | 118 ± 9.9 | 110 | 96.4 ± 6.9 | 99.1 ± 46 |  |
| CCOC(=O)c1c(C)n(C)c2ccc(O)cc12 [Mecarbinate] |  |  |  |  | 72.1 ± 43 | 152 | 111 ± 4.2 | 90.9 | 135 ± 14 | 115 | 87.3 ± 3.8 | 99.6 ± 22 |  |
| CCc1cnn2c(NCc3ccc[n+]([O-])c3)cc(N3CCCCC3CCO)nc12 (stereo not drawn) | 46.8 | 29.2 | 38.1 | 34.9 | 38.1 ± 3.4 |  | 62.5 ± 35 | 72.6 |  | 92.9 | 42.1 ± 6.4 | 48.7 ± 12 | 66.2 ± 6.1 |
| Cc1c(OCC(F)(F)F)ccnc1CS(=O)c1nc2ccccc2[nH]1 (stereo not drawn) [Lansoprazole] |  |  |  |  | 170 ± 24 | 160 | 97.4 ± 32 | 128 | 142 ± 24 | 144 | 190 ± 5.9 |  |  |
| CC(=O)Nc1ccccc1 [Acetanilide] |  |  |  |  | 76.6 ± 44 | 163 | 99.2 ± 7.3 | 81.8 | 110 ± 8.1 | 138 | 75.2 ± 13 | 126 ± 14 |  |

| SMILES | cell viability (HCI01 [1]) | cell viability (UCD52 [2]) | cell viability (WHIM2 [3]) | cell viability (WHIM30 [4]) | cell viability (HCI01 [5]) | cell viability (HCI03) | cell viability (HCI09) | cell viability (HCI11) | cell viability (HCI13) | cell viability (HCI16) | cell viability (UCD52 [6]) | cell viability (WHIM2 [7]) | cell viability (WHIM30 [8]) |
| --- | --- | --- | --- | --- | --- | --- | --- | --- | --- | --- | --- | --- | --- |
| Cc1cnc(C(=O)O)c[n+]1[O-] [Acipimox] |  |  |  |  | 76.1 ± 45 | 159 | 98.5 ± 17 | 78.9 | 90.4 ± 3.8 | 103 | 79.6 ± 5.9 | 108 ± 1.4 |  |
| CC(C)(C)C(=O)OCOP(=O)(COCCn1cnc2c(N)ncnc21)OCOC(=O)C(C)(C)C [Adefovir Dipivoxil] |  |  |  |  | 109 ± 43 | 148 | 62.7 ± 38 | 105 | 43.6 ± 9.2 | 129 | 101 ± 9.6 | 50.6 ± 3.7 |  |
| CCCSc1ccc2nc(NC(=O)OC)[nH]c2c1 [Albendazole] |  |  |  |  | 166 ± 38 | 131 | 172 ± 35 | 93.6 | 127 ± 10 | 160 | 95.4 ± 25 | 123 ± 28 |  |
| COC(c1ccccc1)(c1ccccc1)C(Oc1nc(C)cc(C)n1)C(=O)O (stereo not drawn) [Ambrisentan] |  |  |  |  | 79.8 ± 52 | 128 | 92.8 ± 15 | 84 | 94.1 ± 1.8 | 106 | 74.7 ± 11 | 107 ± 16 |  |
| NC(=O)OCC(COC(N)=O)c1ccccc1 [Felbamate] |  |  |  |  | 71.2 ± 42 | 137 | 90.7 ± 10 | 95.3 | 103 ± 8.3 | 101 | 81.2 ± 7.7 | 99.5 ± 11 |  |
| CC(=O)C1(O)Cc2c(O)c3c(c(O)c2C(OC2CC(N)C(O)C(C)O2)C1)C(=O)c1ccccc1C3=O.Cl (stereo not drawn) [Idarubicin HCl] |  | 32.5 | 28.8 | 41.2 | 37.5 ± 5.3 | 67.6 | 28.4 ± 1.2 | 27.8 | 47.1 ± 3.2 | 32.1 | 31.4 ± 6.4 | 29.3 ± 9.9 | 44.7 ± 14 |
| Cc1c(OCC(F)(F)F)ccnc1CS(=O)c1nc2ccccc2[n-]1.[Na+] (stereo not drawn) [Lansoprazole sodium] |  |  |  |  | 181 ± 1.4 | 145 | 124 ± 9 | 163 | 135 ± 5.7 | 152 | 138.2 ± 0.31 | 143 ± 9.9 |  |
| CNC(=O)C(Cc1c[nH]c2ccccc12)NC(=O)C(CC(=O)NO)CC(C)C (stereo not drawn) |  |  |  |  | 141 ± 3.8 | 116 | 88.9 ± 9.2 | 129 | 92.5 ± 5.4 | 140 | 126 ± 16 | 105 ± 14 |  |
| CC(=O)NC1C(N=C(N)N)C=C(C(=O)O)OC1C(O)C(O)CO (stereo not drawn) [Zanamivir] |  |  |  |  | 82.4 ± 58 | 156 | 96 ± 12 | 90.8 | 108 ± 2.3 | 113 | 90.4 ± 1.5 | 106 ± 31 |  |
| CCCc1cc(=O)[nH]c(=S)[nH]1 [Propylthiouracil] |  |  |  |  | 70.4 ± 44 | 153 | 100 ± 12 | 97.8 | 143 ± 30 | 120 | 91.2 ± 3.8 | 100 ± 38 |  |
| NC(=O)c1cnccn1 [Pyrazinamide] |  |  |  |  | 66.5 ± 42 | 126 | 90.8 ± 15 | 93.8 | 99.7 ± 1.4 | 98.9 | 85.8 ± 0.98 | 90.2 ± 30 |  |
| C1=C\COCc2cc(ccc2OCCN2CCCC2)Nc2nccc(n2)-c2cccc(c2)COC/1 [Pacritinib] | 70.5 | 49.1 | 77.3 | 47.3 | 28.9 ± 7.5 |  | 25.9 ± 3.1 | 131 | 50.7 ± 7 | 133 | 35.1 ± 1.6 | 49.9 ± 4.6 | 50.7 ± 17 |
| COC(=O)Nc1nc2ccc(Sc3ccccc3)cc2[nH]1 [Fenbendazole] |  |  |  |  | 193 ± 48 | 129 | 182 ± 25 | 129 | 155 ± 32 | 153 | 121.4 ± 0.081 | 142 ± 20 |  |
| COc1cccc2c1C(=O)c1c(O)c3c(c(O)c1C2=O)CC(O)(C(=O)CO)CC3OC1CC(N)C(O)C(C)O1.Cl (stereo not drawn) [Epirubicin HCl] | 105 | 35.9 | 22.2 | 46.4 | 56.2 ± 19 |  | 26.2 ± 13 | 50.5 |  | 35.4 | 22.7 ± 4 | 29.1 ± 15 | 50.8 ± 12 |
| CCN1CCN(C(=O)NC(C(=O)NC2C(=O)N3C(C(=O)O)=C(CSc4nnnn4C)CSC23)c2ccc(O)cc2)C(=O)C1=O (stereo not drawn) [Cefoperazone] |  |  |  |  | 110.1 ± 0.54 | 158 | 120 ± 16 | 132 | 174 ± 9.6 | 104 | 131 ± 18 | 108 ± 22 |  |
| CC1CCN(C(=O)CC#N)CC1N(C)c1ncnc2[nH]ccc12.O=C(O)CC(O)(CC(=O)O)C(=O)O (stereo not drawn) |  |  |  |  | 188 ± 8.3 | 151 | 77.7 ± 1.5 | 115 | 104 ± 9.7 | 141 | 109 ± 21 | 87.9 ± 3 |  |
| O=c1[nH]cc(F)c(=O)[nH]1 [Fluorouracil (Adrucil)] |  |  |  |  | 136 ± 18 | 112 | 75.1 ± 7.2 | 167 | 81.1 ± 6 | 151 | 139.3 ± 0.23 | 106 ± 20 |  |
| CC(C)c1nc(N(C)S(C)(=O)=O)nc(-c2ccc(F)cc2)c1C=CC(O)CC(O)CC(=O)[O-].CC(C)c1nc(N(C)S(C)(=O)=O)nc(-c2ccc(F)cc2)c1C=CC(O)CC(O)CC(=O)[O-].[Ca+2] (stereo not drawn) [Rosuvastatin Calcium] | 96.2 | 83.1 | 83.4 | 84.8 | 109 ± 2.8 | 115 | 112 ± 44 |  | 126 ± 30 | 117 | 50.8 ± 4.2 | 44.1 ± 6.8 | 88.4 ± 11 |
